The results in this text go back to PMC5540273 (PLoS ONE, 2017).

What all share (conditions): concentration: 1 μM, replicates: in singlicate; n = 1
Experiment [1] deals with EIF2AK1.
Experiment [2] has as its system EPHA1.
The test system of experiment [3] is EPHA2.
The test system of experiment [4] is EPHA3.
Experiment [5] deals with EPHA4.
For experiment [6], the system named is EPHA5.
Experiment [7] deals with EPHA6.
Experiment [8] relates to EPHA7.
The test system of experiment [9] is EPHA8.
For experiment [10], the system named is EPHB1.
Experiment [11] concerns EPHB2.
Experiment [12] has as its system EPHB3.
The test system of experiment [13] is EPHB4.
Experiment [14] concerns EPHB6.
For experiment [15], the system named is ERBB2.
For experiment [16], the system named is ERBB3.
Experiment [17] concerns ERBB4.
Experiment [18] relates to T1, ERK1.
T1 construct: gene MAPK3

Experiment [19] has as its system T2, ERK2.
T2 construct: gene MAPK1

The test system of experiment [20] is T3, ERK3.
T3 construct: gene MAPK6
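Note: KINOMEscan kinase panel screen.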

Turning to `COc1ccc(Nc2nccc(N3CCC(NC(=O)c4cccc(NC(C)=O)c4)C3)n2)cc1` (stereo not shown) [GSK1379732], the “%Inh” value in experiment [1] was 0%; in experiment [2] it was 0%; in experiment [3], 20%; in experiment [4], 1%; in experiment [5] it was 0%; in [6], 0%. The “%Inh” value in [7] was 0%; in experiment [8] it was 0%; in experiment [9], 0%; in experiment [10], 1%; in experiment [11], 8%; in [12], 1%. Moreover, the “%Inh” value in experiment [13] turned out to be 11%; in experiment [14] it was 16%; in [15] it was 52%; in experiment [16] it was 30%; in experiment [17] it was 0%; in [18], 0%. Moreover, the “%Inh” value is 0% in [19] and 5% in [20].
On to `CCn1c(-c2ccncc2)nc2cnccc21` [SB-735216], for which the “%Inh” value is on record as 19% in [1]; 23% in experiment [2]; 5% in experiment [3]; 99.1% in experiment [4]; 10% in experiment [5]; 0% in experiment [6]. Also, the “%Inh” value in [7] is 16%; in experiment [8] it was 0%; in experiment [9] it was 14%; in experiment [10], 0%; in experiment [11], 16%; in [12], 11%. The “%Inh” value in experiment [13] is reported as 7%; in experiment [14] it was 8%; in experiment [15], 0%; in [16], 33%; in [17] it was 0%; in experiment [18], 0%. Further, the “%Inh” value in [19] and in [20] was 0% each time.
For `Fc1cccc(COc2ccc(Nc3ncnc4sc(-c5ccc[nH]5)cc34)cc2Cl)c1` [GW707818], the “%Inh” value in experiment [1] worked out at 0%; in experiment [2], 0%; in [3] it was 0%; in experiment [4], 18%; in [5], 0%; in experiment [6] it was 0%. Besides, the “%Inh” value in [7] worked out at 0%; in experiment [8], 0%; in experiment [9] it was 4%; in experiment [10], 1%; in experiment [11], 15%; in experiment [12], 0%. Further, the “%Inh” value in [13] worked out at 0%; in experiment [14] it was 16%; in experiment [15], 100%; in [16], 0%; in experiment [17], 88%; in [18] it was 0%. For the same molecule, the “%Inh” value in experiment [19] was determined as 0%; in [20], 3%.
As to `Cn1ccc2ncnc(Nc3ccc(Oc4cccc(Cl)c4)c(Cl)c3)c21`, the “%Inh” value is recorded as 0% in experiment [1]; 0% in experiment [2]; 5% in experiment [3]; 13% in experiment [4]; 0% in [5]; 21% in experiment [6]. Also, the “%Inh” value in experiment [7] amounted to 21%; in [8], 94.1%; in experiment [9] it was 86%; in experiment [10], 15%; in [11], 4%; in experiment [12], 0%. The “%Inh” value in experiment [13] worked out at 0%; in experiment [14], 4%; in experiment [15] it was 100%; in [16] it was 17%; in experiment [17], 97%; in [18] it was 2%. The “%Inh” value in experiment [19] is 35%; in experiment [20], 6%.
As to `FC(F)(F)c1cc(Nc2nccc(-c3c(-c4ccc(Cl)cc4)nn4ncccc34)n2)ccc1Cl` [GW829351], the “%Inh” value turned out to be 0% in [1]; 0% in experiment [2]; 0% in experiment [3]; 0% in experiment [4]; 4% in [5]; 0% in experiment [6]. The “%Inh” value in [7] worked out at 0%; in experiment [8], 0%; in experiment [9], 3%; in experiment [10], 0%; in [11], 0%; in experiment [12], 0%. The “%Inh” value in experiment [13] was 0%; in experiment [14], 0%; in experiment [15], 0%; in experiment [16], 0%; in experiment [17], 45%; in [18] it was 0%. Also, the “%Inh” value in [19] and in [20] was 0% each time.
With `Cc1ccc(NC(=O)c2cccc(C#N)c2)cc1-c1ccc(C(=O)Nc2ccncc2)cc1` [GSK1398463], the “%Inh” value is reported as 7% in experiment [1]; 12% in [2]; 30% in experiment [3]; 13% in [4]; 43% in experiment [5]; 0% in experiment [6]. Further, the “%Inh” value in [7] was determined as 34%; in [8], 12%; in experiment [9] it was 46%; in [10] it was 22%; in [11] it was 13%; in experiment [12] it was 26%. For the same molecule, the “%Inh” value is reported as 25% in experiment [13]; 2% in [14]; 0% in experiment [15]; 0% in experiment [16]; 32% in [17]; 0% in experiment [18]. Moreover, the “%Inh” value in experiment [19] worked out at 0%; in [20], 5%.
Regarding `COc1ccc(-c2oc3ncnc(N)c3c2-c2ccc(OC)cc2)cc1` [SB-589132], the “%Inh” value in experiment [1] was 3%; in experiment [2], 70%; in experiment [3] it was 19%; in experiment [4], 0%; in experiment [5], 32%; in experiment [6], 0%. In addition, the “%Inh” value in [7] came to 50%; in [8], 0%; in [9], 9%; in [10], 0%; in experiment [11], 0%; in experiment [12], 24%. For the same molecule, the “%Inh” value in experiment [13] came to 5%; in experiment [14], 36%; in experiment [15], 41%; in experiment [16], 46%; in experiment [17] it was 33%; in experiment [18], 0%. Further, the “%Inh” value in experiment [19] was determined as 0%; in [20] it was 6%.
For the molecule `CS(=O)(=O)CCNCc1nc(-c2ccc3ncnc(Nc4ccc(OCc5cccc(F)c5)c(Cl)c4)c3c2)cs1.Cl` [GW583340], the “%Inh” value came out at 0% in experiment [1]; 5% in experiment [2]; 0% in [3]; 13% in experiment [4]; 0% in experiment [5]; 0% in experiment [6]. In addition, the “%Inh” value in experiment [7] was found to be 0%; in experiment [8], 0%; in experiment [9], 0%; in experiment [10], 1%; in experiment [11], 0%; in experiment [12], 0%. For the same molecule, the “%Inh” value in experiment [13] was 5%; in experiment [14], 19%; in [15] it was 99.7%; in experiment [16] it was 0%; in [17], 99.1%; in experiment [18], 0%. For the same molecule, the results for the “%Inh” value in experiment [19] and in experiment [20] were 0% and 12%, respectively.
